The source of these data is PubChem BioAssay (NCATS).

Each structure is given as a SMILES string. Records with an inconclusive call do not appear. Unmarked numbers belong to inactive results. The source made the active and inactive calls. Calls follow the shape of the dose curve; as a rule, active = well fitted curve in the direction sought with a large enough effect; inconclusive = small, poorly fitted or top-dose-only effect, or another doubt; inactive = no such curve, though single readings can be large; an effect the other way counts as inactive or inconclusive.
Potency is read from the fitted curve at half-maximal effect.

A short description of one assay: qHTS of pediatric cancer cell lines to identify multiple opportunities for drug repurposing: Confirmatory screen for U-2 OS cells (AID 1347122). Also: nearly all actives have a fitted effect of over 65% in size.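 As to activity change, negative = cytotoxicity: plate controls were DMSO for no effect and bortezomib for full effect.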 The note with it: U-2 OS osteosarcoma cell viability; series mostly up to 45.9 µM; activity change, negative = cytotoxicity: at the top concentration. In a few lines: (§1)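 Cells (500-1,000/well) in growth media were settled 5 h at 37 degrees C, then given compounds for 48 h. Viability was read as CellTiter-Glo luminescence. Primary runs used MIPE at 11 points (0.78 nM-46 µM) and NPC at 8 points (0.59 nM-46 µM); follow-ups used 11 points.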
As for `CC[C@]1(O)C[C@H]2CN(CCC3=c4ccccc4=N[C]3[C@@](C(=O)OC)(c3cc4c(cc3OC)N(C)[C@H]3[C@@](O)(C(N)=O)[C@H](O)[C@]5(CC)C=CCN6CC[C@]43[C@@H]65)C2)C1`, the Potency was 0.928 µM (active).
Same read-out and setting: the same measure for `CC(C)n1c(C=C[C@H](O)C[C@H](O)CC(=O)O)c(-c2ccc(F)cc2)c2ccccc21`: 3.69 µM (active).
As to `CC1=C(CC(=O)O)c2cc(F)ccc2C1=Cc1ccc(S(C)=O)cc1` (centres undefined), the call was inactive.
Regarding `Nc1ccn([C@@H]2O[C@H](CO)[C@@H](O)[C@H]2O)c(=O)n1`, the “activity change, negative = cytotoxicity” value is 142%.
On the same count and under the same terms, the same measure for `C[C@@H]1C[C@H]2[C@@H]3CCC4=CC(=O)C=C[C@]4(C)[C@@]3(F)[C@@H](O)C[C@]2(C)[C@@]1(O)C(=O)CO`: 32.5%.
On the same count and under the same terms, the result for `C[C@H](c1ccc(F)cc1CCCC(=O)O)N(c1cc(F)ccc1F)S(=O)(=O)c1ccc(Cl)cc1` reads -4.45%.

Another assay can be described thus: qHTS of pediatric cancer cell lines to identify multiple opportunities for drug repurposing: Confirmatory screen for Rh41 cells (AID 1347123).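 Also: 48 h compound exposure; nearly all actives have a fitted effect of over 60% in size.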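 As to activity change, negative = cytotoxic: plate controls were DMSO for no effect and bortezomib for full effect.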 The note with it: Rh41 rhabdomyosarcoma cells, viability/cytotoxicity qHTS; series mostly up to 45.9 µM; activity change, negative = cytotoxic: at the top concentration. In a few lines: as §1
Consider `CN1CCN(c2ncc(-c3cc(Cl)cc(Cl)c3Cl)c(N)n2)CC1`, for which the “activity change, negative = cytotoxic” value was -73.5%.
Still for that read-out and setting: the result for `C[C@@H]1[C@H](O)[C@@H](C)C=CC=CC=CC=CC=CC=CC=C[C@H](O[C@@H]2O[C@H](C)[C@H](O)[C@H](N)[C@@H]2O)C[C@@H]2O[C@](O)(C[C@@H](O)C[C@@H](O)[C@H](O)CC[C@@H](O)C[C@@H](O)CC(=O)O[C@H]1C)C[C@H](O)[C@@H]2C(=O)O` reads 21.7%; that for `CCC[C@H](N[C@@H](C)C(=O)N1[C@@H]2CCCC[C@H]2C[C@H]1C(=O)O)C(=O)OCC`, 9.65%.
On to `O=c1[nH]nc(OCCCc2ccc(Cl)cc2)c(NCc2cccnc2)c1Br`, for which the Potency was 10.4 µM (active).
On to `CNC(=O)[C@H](CC1=CN=C2C=CCC=C12)NC(=O)[C@@H](CC(=O)NO)CC(C)C`, for which the Potency was 2.93 µM (active).
With `CCC(=O)OCC(=O)[C@@]1(OC(=O)CC)[C@@H](C)C[C@@H]2[C@H]3CCC4=CC(=O)C=C[C@]4(C)[C@@]3(F)[C@@H](O)C[C@@]21C`, the Potency is 14.7 µM (active).
Still for that read-out and setting: the result for `CCC(C)SSc1ncc[nH]1` (centres undefined) reads 9.27 µM (active).
Same read-out and setting: the same measure for `CC(C)n1c(C=C[C@H](O)C[C@H](O)CC(=O)O)c(-c2ccc(F)cc2)c2ccccc21`: 20.8 µM (active).
Take `CC1CNc2c(cccc2S(=O)(=O)N[C@@H](CCCN=C(N)N)C(=O)N2CC[C@@H](C)C[C@@H]2C(=O)O)C1` (some centres undefined): the “activity change, negative = cytotoxic” value was 15.8%.
Consider `C[C@@]1(c2cc(-c3cncnc3)c(F)cc2F)CCSC(N)=N1`, for which the Potency is 7.37 µM (active).
With `CCOC(=O)[C@H](CCc1ccccc1)N[C@@H](C)C(=O)N1CCCC1C(=O)O` (some centres undefined), the Potency is 9.27 µM (active).
Regarding `CC1=C(CC(=O)O)c2cc(F)ccc2C1=Cc1ccc(S(C)=O)cc1` (centres undefined), the “activity change, negative = cytotoxic” value was 0.0855%.
Take `CSc1cccc(Nc2ncc3cc(-c4c(Cl)cccc4Cl)c(=O)n(C)c3n2)c1`: the Potency is 0.465 µM (active).
Still for that read-out and setting: the same measure for `CC1(COc2ccc3c(c2)ncn3-c2ccc3cccc(N4CCC(N)CC4)c3n2)COC1`: 8.27 µM (active); for `Cc1ccc2c(c1)C(=O)[C@]1(O)CCN(c3ccccc3)C1=N2`: 11.7 µM (active).
Same read-out and setting: the same measure for `COc1cc([C@@H]2c3cc4c(cc3[C@@H](O[C@@H]3O[C@@H]5CO[C@@H](C)O[C@@H]5[C@H](O)[C@@H]3O)[C@H]3COC(=O)[C@H]23)OCO4)cc(OC)c1O`: 4.14 µM (active).
On the same count and under the same terms, the same measure for `CON(C)C(=O)N1N=C(c2cc(F)ccc2F)S[C@]1(CCCN)c1ccccc1`: 0.0185 µM (active).
For the compound `C[C@@H]1C[C@H]2[C@@H]3CCC4=CC(=O)C=C[C@]4(C)[C@@]3(F)[C@@H](O)C[C@]2(C)[C@@]1(O)C(=O)CO`, the “activity change, negative = cytotoxic” value is -14.3%.
The same measure, in the same setting: the result for `C[C@H](c1ccc(F)cc1CCCC(=O)O)N(c1cc(F)ccc1F)S(=O)(=O)c1ccc(Cl)cc1` reads -22.6%.
Consider `CN(C(Cc1ccc(OS(=O)(=O)c2cccc3cnccc23)cc1)C(=O)N1CCN(c2ccccc2)CC1)S(=O)(=O)c1cccc2cnccc12` (centres undefined), for which the Potency was 5.22 µM (active).
As to `Cc1ccc(C(=O)N(CCCN)[C@@H](c2nc3cc(Cl)ccc3c(=O)n2Cc2ccccc2)C(C)C)cc1`, the Potency is 0.024 µM (active).
Same read-out and setting: the same measure for `Cc1ccc(C(=O)N(CCCN)[C@@H](c2oc3cc(Cl)ccc3c(=O)c2Cc2ccccc2)C(C)C)cc1`: 0.0093 µM (active); for `COC(=O)Nc1ccc(-c2nc(N3CCOCC3)c3cnn(C4CCN(C(=O)OC)CC4)c3n2)cc1`: 2.61 µM (active).
Turning to `O=C1Nc2ccc(I)cc2C1=Cc1cc(Br)c(O)c(Br)c1`, the “activity change, negative = cytotoxic” value is 7.28%.

A further assay in a line: qHTS of pediatric cancer cell lines to identify multiple opportunities for drug repurposing: Confirmatory screen for RD cells (AID 1347124).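 Also: cells exposed to compound for 48 h before viability readout; nearly all actives have a fitted effect of over 65% in size.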 As to activity change, negative = cytotoxic: % is scaled to controls: 0 for no effect and ±100 for the full control effect. The note with it: RD rhabdomyosarcoma cell viability; series mostly up to 45.9 µM; activity change, negative = cytotoxic: at the top concentration. Summed up: as §1
As for `CN1CCN(c2ncc(-c3cc(Cl)cc(Cl)c3Cl)c(N)n2)CC1`, the “activity change, negative = cytotoxic” value is -18%.
As to `C[C@@H]1[C@H](O)[C@@H](C)C=CC=CC=CC=CC=CC=CC=C[C@H](O[C@@H]2O[C@H](C)[C@H](O)[C@H](N)[C@@H]2O)C[C@@H]2O[C@](O)(C[C@@H](O)C[C@@H](O)[C@H](O)CC[C@@H](O)C[C@@H](O)CC(=O)O[C@H]1C)C[C@H](O)[C@@H]2C(=O)O`, the “activity change, negative = cytotoxic” value was 15.3%.
Still for that read-out and setting: the same measure for `CCC[C@H](N[C@@H](C)C(=O)N1[C@@H]2CCCC[C@H]2C[C@H]1C(=O)O)C(=O)OCC`: 3.65%; for `CCC(=O)OCC(=O)[C@@]1(OC(=O)CC)[C@@H](C)C[C@@H]2[C@H]3CCC4=CC(=O)C=C[C@]4(C)[C@@]3(F)[C@@H](O)C[C@@]21C`: 8.28%.
With `CC[C@]1(O)C[C@H]2CN(CCC3=c4ccccc4=N[C]3[C@@](C(=O)OC)(c3cc4c(cc3OC)N(C)[C@H]3[C@@](O)(C(N)=O)[C@H](O)[C@]5(CC)C=CCN6CC[C@]43[C@@H]65)C2)C1`, the Potency is 0.369 µM (active).
Regarding `COc1cc(CNC(=O)CCCCC=CC(C)C)ccc1O`, the “activity change, negative = cytotoxic” value is 2.82%.
On to `CCC(c1ccc(O)cc1)C(CC)c1ccc(O)cc1` (centres undefined), for which the Potency is 10.4 µM (active).
Still for that read-out and setting: the result for `CC(C)n1c(C=C[C@H](O)C[C@H](O)CC(=O)O)c(-c2ccc(F)cc2)c2ccccc21` reads 10.4 µM (active); that for `CCOC(=O)[C@H](CCc1ccccc1)N[C@@H](C)C(=O)N1CCCC1C(=O)O` (some centres undefined), 13.1 µM (active).
`CC1=C(CC(=O)O)c2cc(F)ccc2C1=Cc1ccc(S(C)=O)cc1` (centres undefined): the “activity change, negative = cytotoxic” value was 8.55%.
Consider `CSc1cccc(Nc2ncc3cc(-c4c(Cl)cccc4Cl)c(=O)n(C)c3n2)c1`, for which the Potency was 0.369 µM (active).
Consider `CCC[C@H](Nc1nc(-c2ccc(NC(=O)NCC)c(OC)c2)ncc1C)c1cccnc1`, for which the Potency was 0.147 µM (active).
Consider `CCN(CCO)CCCOc1ccc2c(Nc3cc(CC(=O)Nc4cccc(F)c4)[nH]n3)ncnc2c1`, for which the “activity change, negative = cytotoxic” value was -3.75%.
The same measure, in the same setting: the same measure for `CC[C@H](NC(=O)[C@H](C)NC)C(=O)N1C[C@@H](O)C[C@H]1Cc1c(-c2[nH]c3cc(F)ccc3c2C[C@H]2C[C@H](O)CN2C(=O)[C@H](CC)NC(=O)[C@H](C)NC)[nH]c2cc(F)ccc12`: 8.78%.
Same read-out and setting: the same measure for `CC1(COc2ccc3c(c2)ncn3-c2ccc3cccc(N4CCC(N)CC4)c3n2)COC1`: 24.3%; for `Cc1ccc2c(c1)C(=O)[C@]1(O)CCN(c3ccccc3)C1=N2`: 10.4%; for `COc1cc([C@@H]2c3cc4c(cc3[C@@H](O[C@@H]3O[C@@H]5CO[C@@H](C)O[C@@H]5[C@H](O)[C@@H]3O)[C@H]3COC(=O)[C@H]23)OCO4)cc(OC)c1O`: 8.96%.
As for `COc1cc2ncnc(Nc3cc(Br)c(O)c(Br)c3)c2cc1OC`, the “activity change, negative = cytotoxic” value was 9.22%.
In the case of `CON(C)C(=O)N1N=C(c2cc(F)ccc2F)S[C@]1(CCCN)c1ccccc1`, the Potency was 0.0465 µM (active).
`C[C@@H]1C[C@H]2[C@@H]3CCC4=CC(=O)C=C[C@]4(C)[C@@]3(F)[C@@H](O)C[C@]2(C)[C@@]1(O)C(=O)CO`: the “activity change, negative = cytotoxic” value was -28.6%.
For `Cc1ccc(C(=O)N(CCCN)[C@@H](c2nc3cc(Cl)ccc3c(=O)n2Cc2ccccc2)C(C)C)cc1`, the Potency was 2.4 µM (active).
Consider `Cc1csc(-c2nnc(Nc3ccc(Oc4ncccc4-c4ccnc(N)n4)cc3)c3ccccc23)c1`, for which the “activity change, negative = cytotoxic” value is 6.99%.
For the compound `Cc1ccc(C(=O)N(CCCN)[C@@H](c2oc3cc(Cl)ccc3c(=O)c2Cc2ccccc2)C(C)C)cc1`, the Potency is 0.0165 µM (active).
For the compound `O=C1Nc2ccc(I)cc2C1=Cc1cc(Br)c(O)c(Br)c1`, the “activity change, negative = cytotoxic” value was 2.92%.
